Test results from paper PMC7819943, “Rice protein-binding microarrays: a tool to detect cis-acting elements near promoter regions in rice”.
In all, about 39,000 sequences were measured (“fluorescence intensity (a.u.)”: median about 4,300, highest 2% from about 39,000 on). What follows is part of a selection rich in the highest values, with near analogues and random picks from the rest.

These sequences were tested against T1, OsSMF1 (Oryza sativa, UniProt Q6ZLB0 1-436) (assay: protein-binding microarray (RPBM); PBS, 2% BSA, 51.3 ng/ul salmon testes DNA, 50 uM zinc acetate, 200 nM TF, 25 C, 1 h; high values mean tight binding). Settings: protein: recombinant; tags: N-terminal polyhistidine and DsRed monomer fusion (pET32a); chain copies: 2; label: CyDye5-dUTP incorporated in the synthesized complementary strand; 3' TTTTT single-stranded linker to array surface; dsDNA, one strand shown.
T1 sequence: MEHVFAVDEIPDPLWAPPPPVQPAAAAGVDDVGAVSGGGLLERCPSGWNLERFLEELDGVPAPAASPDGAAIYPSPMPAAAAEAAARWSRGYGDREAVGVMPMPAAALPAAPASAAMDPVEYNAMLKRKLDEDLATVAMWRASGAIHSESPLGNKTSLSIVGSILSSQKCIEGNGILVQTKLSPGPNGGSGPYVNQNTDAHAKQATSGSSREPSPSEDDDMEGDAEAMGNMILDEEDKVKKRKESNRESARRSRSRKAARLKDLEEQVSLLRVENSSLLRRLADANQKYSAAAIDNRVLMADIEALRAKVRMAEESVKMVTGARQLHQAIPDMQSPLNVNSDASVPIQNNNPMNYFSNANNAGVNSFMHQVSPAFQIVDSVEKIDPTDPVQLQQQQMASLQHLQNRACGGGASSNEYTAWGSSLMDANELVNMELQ
Summary of the method: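 Transcription factors, each fused N-terminally to a polyhistidine tag and DsRed, were expressed in E. coli BL21-CodonPlus and purified on Ni–NTA. A custom Agilent array was made double-stranded by primer extension with Cy5-dUTP and blocked with 2% BSA. It was incubated with 200 nM protein in PBS, 2% BSA, salmon testes DNA and 50 µM zinc acetate at 25 °C for 1 h, then washed. The binding signal is per-feature fluorescence intensity (arbitrary units) read on an Axon 4000B scanner.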

Sequence | binding signal
TTACAGGTGTTGTCATTTTATGTGACCGGTCAGACCGGGCCGGAGTCACCTAGTGCAG | 4510 fluorescence intensity (a.u.)
GGGCAGCGCTAACCCAAAGCTCCTGCGATTCCAAACCGACCGGAGTCACCTAGTGCAG | 64800 fluorescence intensity (a.u.)
TTTAGTAGTTTGAAAAGCATACGCGCGGAAACCGAGCAAGCGGAGTCACCTAGTGCAG | 3190 fluorescence intensity (a.u.)
GTGATCTTTCCACATACAGAGAGAGAGAGAGCTTGGGATTCGGAGTCACCTAGTGCAG | 40900 fluorescence intensity (a.u.)
CACATAAATAATAATAAAATGTGGGACCCACGTGGGCCCCCGGAGTCACCTAGTGCAG | 10400 fluorescence intensity (a.u.)
TGACACCGTCGCCACCTCGCCACCCATCCATTTCCATTGCCGGAGTCACCTAGTGCAG | 3650 fluorescence intensity (a.u.)
AGCCAGCCCAAAAGCCACGCCGTCCACTCCATCTCCGCCTCGGAGTCACCTAGTGCAG | 48000 fluorescence intensity (a.u.)
GGCCCACGTGGGTCCCACACTGACTCAGCTGCCACGTGGGCGGAGTCACCTAGTGCAG | 38600 fluorescence intensity (a.u.)
TCACCAATCACCTGCCCTCACACCAACACGCCACGCGAACCGGAGTCACCTAGTGCAG | 3750 fluorescence intensity (a.u.)
GGTTTAACCGTTTGGTAGCTGACATGTGCGCCTGGGCATACGGAGTCACCTAGTGCAG | 3380 fluorescence intensity (a.u.)
CGCACTCAGCTTGTTCCTCTAACTGTACACAGTGGTACTTCGGAGTCACCTAGTGCAG | 26500 fluorescence intensity (a.u.)
TGGTGTGTAATTTGTGCAAATTCTAAGCAAATGCAAATTGCGGAGTCACCTAGTGCAG | 17200 fluorescence intensity (a.u.)
TAAACTTCGGTGGCATGTCATCATCTTCAAACTCATCTTTCGGAGTCACCTAGTGCAG | 4670 fluorescence intensity (a.u.)
ATGTGACTGAAAAGTTGTGTGTGTATGACAGGTTGATGTGCGGAGTCACCTAGTGCAG | 3800 fluorescence intensity (a.u.)
CCTATTCCTTGTCACTATGACACCGTCATATATCTATGCACGGAGTCACCTAGTGCAG | 3420 fluorescence intensity (a.u.)
ACGAGCCCACGAGGTTGATGACGACGAAGCCGAAGAGTTGCGGAGTCACCTAGTGCAG | 4660 fluorescence intensity (a.u.)
ATCTTTTCTAGTACCAGGATCTTGTGTTGGTGATAGAGAGCGGAGTCACCTAGTGCAG | 42500 fluorescence intensity (a.u.)
AGAAATTGAATTGCTTGCTACAGAGAAGCTAGAAGAGTTTCGGAGTCACCTAGTGCAG | 64800 fluorescence intensity (a.u.)
CAAATAGAACATAGCCATACGAAATGACTCACTAACCTCTCGGAGTCACCTAGTGCAG | 4910 fluorescence intensity (a.u.)

Sequence | binding signal
GGGTGAGTGTGTGTTGTGCGTTGTGAGTGTGTATGTGTTTCGGAGTCACCTAGTGCAG | 3730 fluorescence intensity (a.u.)
GGGCTTCGTCCCCATCATCTCCTGCCACCTCAAACACCTGCGGAGTCACCTAGTGCAG | 3520 fluorescence intensity (a.u.)
GTGCGTTGTGTGGTTGGTTGGTCAGTGTCTGGGTGGTCACCGGAGTCACCTAGTGCAG | 26000 fluorescence intensity (a.u.)
ACCAATCGCATGACGATATTCCCGCTCCCACAATCGCGTTCGGAGTCACCTAGTGCAG | 3550 fluorescence intensity (a.u.)
TGGGGCCCACATCCCGCACCACTCGGATTCGGATTTCCTCCGGAGTCACCTAGTGCAG | 52200 fluorescence intensity (a.u.)
TACATTTCTTTGACAAAACTTTTATAACCAGCTGATGTGGCGGAGTCACCTAGTGCAG | 11400 fluorescence intensity (a.u.)
CACTTTTATGACATTTTCAACCATACTATTTTCCTTAAAGCGGAGTCACCTAGTGCAG | 39800 fluorescence intensity (a.u.)
ACAGGCGAGGGTGGAACCCCGCGTGGCGAGAGCGTTGCGGCGGAGTCACCTAGTGCAG | 4270 fluorescence intensity (a.u.)
ACCACCACCTCGGCATCTCCTCGTCCTCGAGCCCAATACTCGGAGTCACCTAGTGCAG | 3660 fluorescence intensity (a.u.)
CGTCCAAATATTATTTCCTGCGCGTGGTTTACAAAAGAGGCGGAGTCACCTAGTGCAG | 47300 fluorescence intensity (a.u.)
TGTGGTTGGTGTCGATTTGGAATGGGGTGAAATGGACTGGCGGAGTCACCTAGTGCAG | 3260 fluorescence intensity (a.u.)
TGTCAATAATGCATCCTGCAGCTAACATCAAATGACATGGCGGAGTCACCTAGTGCAG | 3150 fluorescence intensity (a.u.)
TCCCCTTCTTCACCGATGCGGCGATGCGCGCGCCTTCTTCCGGAGTCACCTAGTGCAG | 27500 fluorescence intensity (a.u.)
TGACATAGAGAGTGATCACAAGCGAAATATTTATTCGGAACGGAGTCACCTAGTGCAG | 48300 fluorescence intensity (a.u.)
CCAGGTCCCAGCCAGGGGTTTATTAGCTGATTCAAGACGTCGGAGTCACCTAGTGCAG | 14900 fluorescence intensity (a.u.)
TGAATTGGAGCGACCGTGAGAGGTAGCATAGAATGTCATGCGGAGTCACCTAGTGCAG | 3270 fluorescence intensity (a.u.)
AAATCAGGAAATGAAAAGCTAGGGTTTTAGGTATTGTAATCGGAGTCACCTAGTGCAG | 40800 fluorescence intensity (a.u.)
TGTGTACGTCACATCCTAATTAACATCAACTTGATAAAATCGGAGTCACCTAGTGCAG | 7900 fluorescence intensity (a.u.)
CAAGACGGATTTATTAAGCCTAATTAATCTATCATTAGCGCGGAGTCACCTAGTGCAG | 4110 fluorescence intensity (a.u.)

Sequence | binding signal
AAAGTAGTTTCTGCACGTAAATCGGACGCTGACGTCAGCGCGGAGTCACCTAGTGCAG | 36600 fluorescence intensity (a.u.)
GACTTGTCCATGCATGCATGCATGACTTGTGTTCAGCCACCGGAGTCACCTAGTGCAG | 3700 fluorescence intensity (a.u.)
GCCACTTGCCCAGGTCACGCACACATTATTGAGCGAGCGACGGAGTCACCTAGTGCAG | 4590 fluorescence intensity (a.u.)
CACTCTCCTCCTACACTGCATGCTGCTGCTGACGTGGCTCCGGAGTCACCTAGTGCAG | 24900 fluorescence intensity (a.u.)
GAAAATAAGGGAGTTTTCTGCAAAATTTGATGAATGGAAGCGGAGTCACCTAGTGCAG | 3230 fluorescence intensity (a.u.)
CGCGTCCGCAGTGTCCCACTCCCGCCACTCCTTCCACCCCCGGAGTCACCTAGTGCAG | 3780 fluorescence intensity (a.u.)
AACTTCAATTTCAAATAACAGGGTCAAATAAACAAACCTACGGAGTCACCTAGTGCAG | 4590 fluorescence intensity (a.u.)
TGATAATAATTATTTCTTGGTCTTTAAATTAAGGGTGATTCGGAGTCACCTAGTGCAG | 14800 fluorescence intensity (a.u.)
ATCTCCATCGCTGGCGACGGCGAGCATCGCATCGCATCGCCGGAGTCACCTAGTGCAG | 3150 fluorescence intensity (a.u.)
ATAAAGTAACACATACACAAAGCCACATCATCAATATTTTCGGAGTCACCTAGTGCAG | 8990 fluorescence intensity (a.u.)
CAACTGGCCATGTATGCACATGCACCCCAGAGACAACCTACGGAGTCACCTAGTGCAG | 3420 fluorescence intensity (a.u.)
ATTCACTTTCTTGATTACGTAGAAGCTTCAGTGTCTATTCCGGAGTCACCTAGTGCAG | 3810 fluorescence intensity (a.u.)
AAACTAGCCACGTTGGCGCCACGTCAGCCAAAACCGCCTTCGGAGTCACCTAGTGCAG | 33700 fluorescence intensity (a.u.)
GGTAATGGGAGAGGCTGATGTGGCGTGAAATCTCTTGCGTCGGAGTCACCTAGTGCAG | 16800 fluorescence intensity (a.u.)
GTTTAGATGGTGGTTTTGGCTGACGTGTCACCTACGTGGCCGGAGTCACCTAGTGCAG | 24200 fluorescence intensity (a.u.)
TCCCGCATGTGTTGTGTGATGTGTCTCGTCTCCGCCACCACGGAGTCACCTAGTGCAG | 7960 fluorescence intensity (a.u.)
GACACTTACAAGCACTGCGGCGTTACCATTTTATGGAACTCGGAGTCACCTAGTGCAG | 3220 fluorescence intensity (a.u.)
TGTATTTTCTGACGTTGGTAGCACGGTAGCACCCGATATTCGGAGTCACCTAGTGCAG | 4250 fluorescence intensity (a.u.)
